The whole screen tested about 1,200 compounds, of which about 10 (0.8%) were called active. About 4% were inconclusive and are not listed. What follows is part of a selection rich in actives, with near analogues and random picks from the rest. Values without a mark were called inactive. The call rests on the fitted dose curve; in most records, active means well fitted inhibition curve with a large enough effect; inconclusive means small, poorly fitted or top-dose-only effect; inactive means no such curve, though single readings can be large or run the other way.
Experiment: qHTS Assay to Find Inhibitors of Chronic Active B-Cell Receptor Signaling: Hit Validation in OCI-Ly3 Assay
Settings: OCI-Ly3 IkB-luciferase reporter, Chroma-Glo luminescence, 4 h; series mostly up to 46.1 µM; activity change, negative = inhibition: at the top concentration
Excerpt: Diffuse large B-cell lymphoma (DLBCL) is the most common category of non-Hodgkin lymphoma, with ~20,000 new cases per year in the United States. DLBCL should be regarded as a collection of different neoplasms. Microarray gene expression analysis has defined two principal types of DLBCL, named for their similarity to normal B cell stages or activation states: a germinal center B-cell (GCB) type, and an activated B-cell (ABC) type. In ABC-DLBCL, a constitutive high-level activity of the NF-kappaB family of transcription factors has been observed (1) and NF-kappaB target genes are more highly expressed in ABC primary tumors than in GCB tumors. Functional studies have shown a constitutive high-level activity of the IkappaB (inhibitor of kappa-B) kinase (IKK) complex. […] Further analysis of DLBCL primary tumors for NF-kappaB target gene expression imply that although CARD11 is required for constitutive IKK activity in all ABC-DLBCL lines, mutations in CARD11 may be the root cause of IKK activation only in lines or tumors with such mutations. In other words, CARD11 mutations may explain NF-kappaB activation in only 10% of ABC-DLBCL cases. […] This process has been termed 'chronic active BCR signaling' (CABS). The goal of this screen is to find small-molecule inhibitors of the CABS pathway found in ABC-DLBCL lines using a cell-based assay that measures IkappaBalpa stability, which has already been extensively validated in the OCI-Ly3 line (PubChem AID:445; REF: 4). […] Hits from the primary screen were tested in this selectivity secondary assay. NIH Molecular Libraries Probe Production Network [MLPCN] NIH Chemical Genomics Center [NCGC] MLPCN Grant: R03 DA031086 PI Name: Dr. R. Eric Davis
Cells were seeded in 1536-well plates at 5000 cells/3ul in IMDM medium containing 0.5% FBS, w/o phenol red, L-glutamine, 25 mM HEPES, 3 mg/ml sodium bicarbonate. After centrifugation for 1 min. at 1000 rpm, 23 nl of compounds or DMSO were delivered to each well using a pin tool. Then 1ul 80ng/ml doxycycline was dispensed into white solid 1536-well plates and the plates were incubated at 37C/5% C02 in a cell incubator for 4 hrs. Then 4 ul Chroma-Glo luminescent substrate mix (Promega) was added to each well. The plate was incubated at R.T. for 10-15 min. The plates were measured on a ViewLux plate reader for green luminescence (540/20 nm filter) and red luminescence (618/8 nm filter). The green and red luminescent signals were corrected for red and green luminescence filter overlap using previously determined filter calibration constants (determined using the procedure outlined in the Promega Technical Manual). The %Activity was determined from the ratio of corrected green/red luminescent values. Green luminescent and ratio %Activity was determined by normalizing to the difference in signal between basal cells (0% Activity) and cells incubated with 10 uM of the proteasome inhibitor MG-132 (100% Activity). Red luminescent %Activity was normalized to the difference between red luminesence in basal cells (0%Activity) and zero luminescence (-100% Activity). Concentration-response curves were fitted to the signals arising from the green luminescence (I-kappa-B-alpha-luciferase fusion; IkB-luc) and the red luminescence (unfused luciferase; luc) as well as the calculated ratio. The concentration-effect curves were then classified based on curve quality (r2), response magnitude and degree of measured activity. Compounds were then categorized based on their concentration-response curves for all three datasets (Ikb-luc, luc and ratio).
On the % scale 0 is the no-effect control and ±100 the full control effect; potency means the concentration at half of the fitted maximal effect.

Row | SMILES | activity change, negative = inhibition | Potency
1 | COc1ccccc1NC(=O)Cn1nnc(C(=O)NCc2cccs2)c1N | -0.743% | 
2 | O=C(Nc1ccc([N+](=O)[O-])cc1)Nc1ccon1 | -2.62% | 
3 | Cc1c(C(=O)OCC(C)C)[nH]c2c1C(=O)CC(c1cccs1)C2 (stereo not drawn) | -0.184% | 
4 | C#CCOc1ccc(C2C3=C(COC3=O)Nc3cc4c(cc32)OCO4)cc1OC (stereo not drawn) | -3.1% | 
5 | O=C(/C=C/c1cccc(Cl)c1)c1nc2ccccc2[nH]1 | 0.678% | 
6 | CCOC(=O)c1ccc(NC(=O)Nc2ccon2)cc1 | -4.1% | 
7 | CC(/C=N/NC(=O)c1cc(-c2ccc(Cl)cc2)nc2ccccc12)=C\c1ccco1 | -1.82% | 
8 | O=C(Nc1ccc(N2CCN(C(=O)c3ccc(Cl)cc3)CC2)cc1)c1ccc([N+](=O)[O-])o1 |  | 16.4 µM (active)
9 | Oc1ccc(-c2nnc(Nc3cccc(O)c3)c3ccccc23)cc1 | -1.7% | 
10 | NNC(=O)c1[nH]c2ccccc2c1-c1ccccc1 | -4.38% | 
11 | Cc1nc(NC(=S)Nc2ccccc2)sc1C | 31.6% | 
12 | Cn1c(O)c(N=NC(=S)Nc2ccccc2F)c2cc(S(=O)(=O)N3CCOCC3)ccc21 |  | 3.66 µM (active)
13 | Cc1ccccc1NC(=S)N=Nc1c(O)n(C)c2ccc(S(=O)(=O)N3CCOCC3)cc12 | -18.4% | 
14 | Cc1cc(C)c(C#N)c(SCc2c(F)cccc2[N+](=O)[O-])n1 | -2.3% | 
15 | CCc1ccc(CCC(=O)Nc2sc3c(c2C#N)CCCC3)o1 | -1.9% | 
16 | COC(=O)[C@@H]1[C@@H](C#N)C2(c3ccccc3-c3ccccc32)N(c2ccc(Cl)cc2)N1C#N | 0.249% | 
17 | Cc1ccc(OC/C(=N\O)C(C)(C)C)c([N+](=O)[O-])c1 | -0.43% | 
18 | Cc1ccccc1Nc1c(N)c(=O)oc2ccccc12 | -0.754% | 
19 | COc1cc(C2Nc3ccccc3C(=O)N2c2ccc(Cl)cc2)c(Cl)cc1OCC(=O)O (stereo not drawn) | 0.262% | 
20 | O=[N+]([O-])c1cccnc1SCc1c(F)cccc1Cl | -1.19% | 
21 | COc1cc(C(=O)Nc2nc(C)c(Cc3ccc4c(c3)OCO4)s2)cc(OC)c1OC | -6.45% | 
22 | COc1ccc(NC(=O)C(=O)NCC2CCCN2S(=O)(=O)c2ccc(C)cc2)cc1 (stereo not drawn) | -2.59% | 
23 | CCOc1ccc(C(=O)NC(=S)Nc2cccc(S(=O)(=O)NC3=NCCC3)c2)cc1 | -4.42% | 
24 | CC1=Nc2ccccc2/C1=C\c1sc(Nc2ccc(C)cc2)nc1O | -20.5% | 
25 | CCc1nc2ccccc2c(C(=O)OCc2nc3ccccc3c(=O)[nH]2)c1C | -2.85% | 
26 | COc1ccc(-c2noc(CSc3nc(N)c(-c4ccccc4)c(=O)[nH]3)n2)cc1OC | -0.927% | 
27 | COc1ccc(CCNC(=O)Cn2c(=O)cnc3ccccc32)cc1 | -0.695% | 

Row | SMILES | activity change, negative = inhibition | Potency
28 | CCc1ccccc1NC(=S)N=Nc1c(O)n(C)c2ccc(S(=O)(=O)N3CCOCC3)cc12 | -9.04% | 
29 | COC(=O)c1cccc(-n2sc3ccccc3c2=O)c1 | -6.16% | 
30 | CCOC(=O)COc1cccc2c(=O)n(CC(=O)NCc3ccc(F)cc3)ccc12 | -1.96% | 
31 | CC(C)Oc1ccccc1C1CC(=O)Nc2cc3c(cc21)OCCO3 (stereo not drawn) | -4.7% | 
32 | COc1cc(OC)c(OC)cc1/C=C1\CCC/C(=C\c2cc(OC)c(OC)cc2OC)C1=O | -10.7% | 
33 | CCOc1ccccc1/C=N/Nc1nc2c(N)ncnc2n1[C@H]1O[C@@H](CO)[C@H](O)[C@@H]1O | 0.035% | 
34 | COc1ccccc1NC(=O)N1CCC(c2nc3cc(C)c(C)cc3[nH]2)CC1 | -3.12% | 
35 | Cc1cccc(C)c1NS(=O)(=O)c1ccc(-c2cnc(C3CC3)o2)cc1 | -5.58% | 
36 | Fc1ccc(/C=N/NC2=Nc3cccc4cccc2c34)cc1 | -1.29% | 
37 | OC[C@H]1O[C@@H](n2cnc3c(NC4CCCC4)nc(Cl)nc32)[C@H](O)[C@@H]1O | -0.38% | 
38 | COc1ccccc1-n1cnc2cc(NCc3cccs3)ccc21 | 40.4% | 
39 | O=C(Nc1ccc(N2CCCC2)cc1)c1cc(Cl)ccc1Cl | -1.28% | 
40 | Nc1ncnc2c1ncn2C1OC(C(=O)NC2CC2)C(O)C1O (stereo not drawn) | -1.22% | 
41 | Cc1ccc(O)c(N=Nc2nccs2)c1 |  | 16.4 µM (active)
42 | COc1ccc(Nc2nc(-c3c(C)nc4ncccn34)cs2)cc1 | -6.49% | 
43 | CCOc1c(Br)cc(CNc2ccc3c(c2)OCCO3)cc1OC | -4.18% | 
44 | Nc1nc(SCc2nc(-c3ccccc3)no2)[nH]c(=O)c1-c1ccccc1 | -0.0938% | 
45 | COc1ccccc1-c1cc(C(=O)NCCc2ccccc2)no1 | -4.78% | 
46 | CC(=O)Nc1cc(N=Cc2ccc(O)cc2O)c(Cl)cc1Cl |  | 14.6 µM (active)
47 | COc1ccc(C2=NC(C)(C)Cc3cc(OC)c(OC)cc32)cc1OC | 0.417% | 
48 | COc1cc(S(=O)(=O)N2CCCCC2)ccc1NC(=O)/C=C/c1ccccc1 | -1.13% | 
49 | Oc1[nH]c2c(Cl)cc(Cl)cc2c1N=NC(=S)NCC1CCCO1 (stereo not drawn) | -26.5% | 
50 | O=C(O)CCCN1C(=O)/C(=C\c2ccccc2OCc2ccccc2)SC1=S | -3.44% | 
51 | Cc1ccc(/C=N/NC(=O)c2n[nH]c3c2CCCC3)cc1 | -1.46% | 
52 | COc1ccc(C)cc1Nc1cc(C)nc2ncnn12 | -1.77% | 
53 | CC1=CC(C)(C)N(S(=O)(=O)c2ccc(C)cc2)c2ccccc21 | -3.65% | 

Reference: PubChem BioAssay AID651567 (National Center for Advancing Translational Sciences (NCATS), 2012)
